Source: PubChem BioAssay (EPA / NIEHS)
Activity calls are given as the source filed them. The calls were made as follows: active = hit-call score of the fitted dose curve at least 0.9, where 1 is the maximum; inactive = score below 0.9.

These compounds were tested on Interleukin 6 Receptor (IL6R), IL6R (gene 3570) (assay: LTEA_HepaRG_IL6R: Life Technologies and Expression Analysis (LTEA) Assay for Interleukin 6 Receptor (IL6R) using HepaRG (AID 2283510;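 as to AC50: TaqMan qRT-PCR signal normalized to ACTB GAPDH and POLR2A housekeeping genes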)). Conditions: mRNA level, 48 h; actives raise or lower the signal.
Procedure: LTEA_HepaRG is a cell based, multiplexed-readout assay that uses HepaRG, a human liver cell line, with measurements taken at 48 hours after chemical dosing on a 96-well plate.LTEA_HepaRG_IL6R is one of 102 assay component(s) measured in the LTEA HepaRG cell culture assay. It is a marker of Inflammation.Data from the assay component LTEA_HepaRG_IL6R was analyzed into 1 endpoint. This assay endpoint, LTEA_HepaRG_IL6R, was analyzed with bidirectional fitting relative to DMSO as the negative control and baseline of activity. Using a type of inducible reporter, measures of mRNA induction for gain or loss-of-signal activity can be used to understand regulation of transcription factor activity. To generalize the intended target to other relatable targets, this assay endpoint is annotated to the cytokine receptor intended target family, where the subfamily is JAK-STAT cytokine receptor.
A total of 1060 chemcials from the ToxCast library were tested in eight-point concentration-response experiments. Cell culture and cytotoxicity assays were conducted at Thermo Fisher Scientific's Custom Services facility (Madison, WI). A single lot of human HepaRG cells (Thermo Fisher Scientific, Frederick, MD) was used for the cell culture experiments. 96-well format collagen type I coated plates of human HepaRG cells were prepared using established methods. Briefly, cryopreserved HepaRG cells were thawed, plated at a density of approximately 100,000 cells/well in HepaRG Thaw, Plate, and General Purpose media (HPRG770, Thermo Fisher Scientific), and incubated for 48 hours. 0.5% DMSO was selected as vehicle control to balance the requisite need of DMSO in HepaRG cultures to maintain differentiation (for example, baseline metabolism, proportions of hepatocytes vs. cholangiocytes), while enabling further hepatic receptor pathway activation (for example, PXR and CAR) in response to chemical exposure. 48 hours after plating, the culture medium was replaced with HepaRG Serum-Free Incudtion Media. Cells were exposed to each test chemical in duplicate and maintained in CO2 incubators for another 48 hours. Chemical plates were thawed to room temperature and 200x concentrations of treatment groups were prepared. 8-point conentration-reponse curves were made with the highest exposure at 100 uM, followed by half-log dilutions, all in 0.5% DMSO. Each test plate contained variouse controls, induction positive controls (1mM phenobarbital), cytotoxicity positive controls ([…] aflatoxin B1), vehicle controls (0.5% DMSO), and total lysis controls (0.5% DMSO). Cell morphology images were taken using an Essen IncuCyte FLR automated microscope, with six 96-well plates imaged in about 24 minutes. Images were captured and exported and JPEG files. Spent culture media was transfered to black-well plates for the LDH assay, and remaining media was sorted at -80 C for later use. Cells were treated with RLT buffer and frozen until shipped for gene expression analysis. Total RNA was isolated from the cell suspension in 75 uL of Buffer RLT (Qiagen, Germantown, MD 20874) by Quintiles/Expression Analysis (Durham, NC) using a custom isolation procedure. Total RNA from each plate well was transferred to a preamplification plate. Fluidigm's 96.96 Dynamic ArrayTM (Fluidigm, Amsterdam, the Netherlands) technology was used for gene expression analyses by quantitative reverse transcription polymerase chain reaction (qRT-PCR, performed by Quintiles/Expression Analysis, Durham, NC)89. Standard TaqManTM Assays (Applied Biosystems/ThermoFisher Scientific, Foster City, CA) were used to assess the expression of 93 genes selected based on their selectivity and sensitivity to important hepatic receptors known to be modulated by environmental chemicals; importance in human hepatocyte functionality; and hepatotoxicity. […]

Compound	outcome	AC50
CCOCCOCCOCCO	inactive	
CCOCCO	inactive	
O=C(OC[C@H]1O[C@@H](OC(=O)c2cc(O)c(O)c(OC(=O)c3cc(O)c(O)c(O)c3)c2)[C@H](OC(=O)c2cc(O)c(O)c(OC(=O)c3cc(O)c(O)c(O)c3)c2)[C@@H](OC(=O)c2cc(O)c(O)c(OC(=O)c3cc(O)c(O)c(O)c3)c2)[C@@H]1OC(=O)c1cc(O)c(O)c(OC(=O)c2cc(O)c(O)c(O)c2)c1)c1cc(O)c(O)c(OC(=O)c2cc(O)c(O)c(O)c2)c1		15.2 µM (active)
CCCCCCCCO	inactive	
Cc1ccc(C)c(O)c1	inactive	
CC[C@H]1OC(=O)[C@H](C)[C@@H](O[C@H]2C[C@@](C)(OC)[C@@H](O)[C@H](C)O2)[C@H](C)[C@@H](O[C@@H]2O[C@H](C)C[C@H](N(C)C)[C@H]2O)[C@](C)(O)C[C@@H](C)C(=O)[C@H](C)[C@@H](O)[C@]1(C)O	inactive	
CC1=CC(=O)CC(C)(C)C1	inactive	
COc1ccc(-n2nc(C(F)F)cc2-c2ccc(S(C)=O)cc2)cc1 (stereo not given)	inactive	
CC(C)c1cccc(C(C)C)c1N1C(=O)c2ccc(O)cc2C1=O	inactive	
Cn1c(=O)c2c(ncn2C)n(C)c1=O	inactive	
CCCCCCCCCCCCc1ccccc1	inactive	
COCCOCCOCCOC	inactive	
O=C(O)CC(O)C(=O)O (stereo not given)	inactive	
CCOC(=O)c1ccc(C2CCC(NC[C@H](O)COc3ccc(O)c(NS(C)(=O)=O)c3)CC2)cc1 (stereo not given in full)	inactive	
CC(=O)OCCC(C)C	inactive	
CCCCC(CC)COC(=O)c1ccc(C(=O)OCC(CC)CCCC)cc1 (stereo not given)	inactive	
O=C(O)c1cc(N=Nc2ccc(S(=O)(=O)Nc3ccccn3)cc2)ccc1O	inactive	
COc1ccc(/C=C/S(=O)(=O)NC(=O)c2ccc(C)cc2Cl)cc1	inactive	
On1ccccc1=S	inactive	
CC(C)=CCCC(C)CCO (stereo not given)	inactive	

Compound	outcome	AC50
CCCN(C1CCN(C(=O)C2CCNCC2)CC1)[C@@H]1CCc2ccc(OC)cc2C1		50 µM (active)
O=C(CCCCCCCCc1cccnc1)N1CCC(C=C(c2ccccc2)c2ccccc2)CC1		89.3 µM (active)
CNS(=O)(=O)c1cc(C(=O)N2CCC(CCN3C4CCC3CC(n3c(C)nc5ccccc53)C4)(c3cccc(F)c3)CC2)c(Cl)cc1F (stereo not given)	inactive	
COCCOc1cc2cc(C(=O)NC3CCN(C(C)C)CC3)n(CC(=O)Nc3ccc(Cl)cn3)c2cn1		10.6 µM (active)
O=C(NS(=O)(=O)/C=C/c1ccccc1)c1ccc(F)cc1Cl	inactive	
O=C(O)c1cccc(Oc2ccccc2)c1	inactive	
CC(C)(O)c1coc(S(=O)(=O)NC(=O)Nc2c3c(cc4c2CCC4)CCC3)c1	inactive	
CC(C)CC(C)(O)C#CC(C)(O)CC(C)C (stereo not given)	inactive	
C[C@](N)(Cc1ccc(O)c(O)c1)C(=O)O	inactive	
Cc1ccc(O)cc1	inactive	
COC(=O)CC(=O)OC	inactive	
Cn1cnc([N+](=O)[O-])c1Sc1ncnc2nc[nH]c12	inactive	
O=C1CCC(N2C(=O)c3ccccc3C2=O)C(=O)N1 (stereo not given)	inactive	
CC[C@H]1CC[C@H](NCc2cc3c(cc2OC)[C@H]2C[C@H]2C(=O)N3C)[C@H](c2ccccc2)N1	inactive	
CCCCC(CC)COC(=O)CCCCCCCCC(=O)OCC(CC)CCCC (stereo not given)	inactive	
Cc1ccc(N)cc1O	inactive	
CN(C)c1ccc(N=NS(=O)(=O)O)cc1		22.3 µM (active)
NC(=O)NO	inactive	
O=C(O)c1cccc(N(Cc2cccnc2)c2ccc(OC(F)F)c(OC(F)F)c2)c1	inactive	
C=CCCCCCCCCC(=O)O	inactive	
